RGS7-Gao reg = modulates binding of RGS7 to human Galphao. 0.35% of 220,000 active. Multiplexed bead flow cytometry; actives lie on both sides. binding response (% of control), % at 10 µM. P09471; in the data active = binding response below about 49% or above about 150%; inconclusive = no clear call, values can overlap the other calls; inactive = in between;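 note: fluorescent Galphao held in activated GDP-AlF4 state binding bead-coupled RGS7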
Target sequence (P09471 whole entry, looked up): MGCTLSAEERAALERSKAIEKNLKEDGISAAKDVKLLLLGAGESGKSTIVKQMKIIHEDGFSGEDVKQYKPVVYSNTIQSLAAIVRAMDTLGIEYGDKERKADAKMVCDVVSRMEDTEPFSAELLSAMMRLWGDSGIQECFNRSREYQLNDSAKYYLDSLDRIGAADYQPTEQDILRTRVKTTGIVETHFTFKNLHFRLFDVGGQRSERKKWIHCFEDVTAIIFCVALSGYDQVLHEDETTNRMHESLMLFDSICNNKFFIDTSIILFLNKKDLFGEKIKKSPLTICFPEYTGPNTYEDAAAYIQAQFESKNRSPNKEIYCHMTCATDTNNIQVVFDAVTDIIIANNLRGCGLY
RGS8-Gao = regulators of human RGS8-Galphao interaction; P09471; multiplexed bead flow cytometry, RGS8-Galphao binding; actives lie on both sides; response (percent of control binding), % at 10 µM; 0.34% of 220,000 active; in the data active = response below about 60% or above about 140%; inactive = in between;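 note: Galphao activated as the GDP aluminium fluoride complex binding bead-coupled RGS8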
Avidin bead fluor = compound fluoresces at 488/530 nm on avidin beads | compound fluorescence 488/530 nm, flow cytometry; stronger effect = higher value | fluorescence (KMESF) at 10 µM | 0.38% of 220,000 active; in the data active = fluorescence above about 47
GSH bead fluor = GSH bead compound fluorescence profile | AID 1776 | fluorescence (KMESF) at 10 µM | GSH beads flow cytometry, compound fluorescence 488/530 nm; stronger effect = higher value | 0.25% of 190,000 active; in the data active = fluorescence above about 89;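 note: glutathione beads carrying GST-tagged Bcl family fusion proteins plus one bare bead set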
RGS4-Gao reg = modulates binding of RGS4 to human Galphao. Multiplexed bead flow cytometry; actives lie on both sides. P09471. binding response (% of control), % at 10 µM. AID 1415. 0.33% of 220,000 active; in the data active = binding response below about 49% or above about 150%; inactive = in between;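 note: fluorescent Galphao activated with aluminum fluoride binding bead-coupled RGS4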
RGS16-Gao HTS = modulates binding between human RGS16 and Galphao; O15492+P09471; bead-based flow cytometry RGS16-Galphao binding, fluorescence; actives lie on both sides; binding response (% of control), % at 10 µM; 0.38% of 220,000 active;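 note: Galphao activated by GDP with aluminum fluoride before binding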
RGS-Gao = modulates binding between human RGS4 and Galphao; shares compounds with RGS16-Gao HTS; multiplexed bead flow cytometry, RGS–Galpha-o binding; RGS4–Galpha-o binding response, % at 10 µM; 99% of 1,600 active;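 note: fluorescently labeled Galpha-o bound to GDP with aluminium fluoride binding biotinylated RGS beads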
Avidin counter = interferes with biotinylated probe binding to avidin beads | shares compounds with RGS16-Gao HTS | streptavidin beads, fluorescein-biotin binding, flow cytometry | inhibition, % at 10 µM | 1,700 tested, under 10 active | AID 1783;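 active = inhibition above 50%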;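 note: median green fluorescence of gated singlet beads compared with DMSO control wells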
RGS8-Gao single = confirmation of regulators of human RGS8-Galphao interaction; shares compounds with RGS16-Gao HTS; bead-based flow cytometry RGS8-Galphao binding, fluorescence; actives lie on both sides; binding response (% of control), % at 10 µM; 3% of 1,700 active; AID 1836; in the data active = binding response below about 72% or above about 130%; inactive = in between;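 note: Galphao activated as GDP AlF4 complex before binding bead RGS8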
RGS7-Gao confirm = confirmation of regulators of human RGS7-Galphao interaction; shares compounds with RGS16-Gao HTS; bead-based flow cytometry RGS7-Galphao binding; actives lie on both sides; response (percent of control binding), % at 10 µM; 7.8% of 1,700 active; AID 1837; in the data active = response below about 75% or above about 130%; inactive = in between;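 note: fluorescent Galphao activated with GDP and aluminum fluoride binding bead-coupled RGS7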
RGS16-Gao conf = confirmation of regulators of human RGS16-Galphao interaction; shares compounds with RGS16-Gao HTS; bead-based flow cytometry, RGS16-Galphao binding; actives lie on both sides; response (% of control binding), % at 10 µM; 4% of 1,700 active; in the data active = response below about 74% or above about 130%; inactive = in between;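 note: Galphao activated as the GDP aluminium fluoride complex binding bead-coupled RGS16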
RGS4-Gao confirm = confirmation of regulators of human RGS4-Galphao interaction | 4% of 1,700 active | RGS4-Galphao binding, multiplexed bead flow cytometry; actives lie on both sides | shares compounds with RGS16-Gao HTS | binding response (% of control), % at 10 µM; in the data active = binding response below about 74% or above about 130%; inactive = in between
RGS19-Gao single = confirmation of regulators of human RGS19-Galphao interaction | shares compounds with RGS16-Gao HTS | bead-based flow cytometry RGS19-Galphao binding; actives lie on both sides | response (percent of control binding), % at 10 µM | 5% of 1,700 active; in the data active = response below about 50% or above about 160%; inactive = in between
Target sequence (P09471 whole entry, looked up): as above
Target sequence (P49795 whole entry, looked up): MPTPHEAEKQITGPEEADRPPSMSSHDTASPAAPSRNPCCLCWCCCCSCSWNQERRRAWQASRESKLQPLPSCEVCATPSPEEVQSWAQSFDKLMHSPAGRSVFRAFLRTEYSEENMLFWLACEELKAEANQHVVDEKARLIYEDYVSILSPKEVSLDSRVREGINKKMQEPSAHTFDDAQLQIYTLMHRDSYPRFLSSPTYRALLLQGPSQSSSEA
Of the large screens only hits and unclear results are named; the others gave an inactive call (follow-up assays come after a bar, where shown); [ ] = another dose, or the depositor's remark. In the library only some 1.2% were active in any assay of this set; here they are far more common. Unless noted, the rule behind the calls is not given here.

CC(=O)Nc1ccccc1NS(=O)(=O)c1ccccc1[N+](=O)[O-]	RGS7-Gao reg 401[activator], Avidin bead fluor 204, RGS4-Gao reg 158[activator] | Avidin counter inactive | RGS8-Gao single inactive | RGS7-Gao confirm inactive | RGS16-Gao conf inactive | RGS4-Gao confirm inactive | RGS19-Gao single inactive
CCCCC(CC)C(=O)N1CCN(C(=O)c2ccco2)CC1 (stereo not drawn)	none
Cc1cc(C)c(-c2cc(NC(=O)CSc3n[nH]c(N)n3)n(-c3ccccc3)n2)cc1C	RGS7-Gao reg -16, RGS8-Gao 6.7, RGS4-Gao reg -44, RGS16-Gao HTS -38 | Avidin counter inactive | RGS8-Gao single inactive | RGS7-Gao confirm inactive | RGS16-Gao conf inactive | RGS4-Gao confirm inactive | RGS19-Gao single inactive
CN1C(=O)/C(=C/c2ccccc2OCc2cccc(F)c2)N(C)C1=S	none (no result: RGS7-Gao reg, RGS8-Gao, Avidin bead fluor, RGS4-Gao reg, RGS16-Gao HTS) | Avidin counter inactive | RGS8-Gao single inactive | RGS7-Gao confirm inactive | RGS16-Gao conf inactive | RGS4-Gao confirm inactive | RGS19-Gao single inactive
CCOC(=O)C1=C(C)NC(C)=C(C(=O)OCCNC(=O)c2cccnc2)C1c1cccc([N+](=O)[O-])c1 (stereo not drawn)	RGS16-Gao HTS 213[activator] | RGS-Gao 108 | Avidin counter inactive | RGS8-Gao single inactive | RGS7-Gao confirm 70 | RGS16-Gao conf inactive | RGS4-Gao confirm inactive | RGS19-Gao single inactive
O=C(COC(=O)c1ccccc1)NCCC1=CCCCC1	none
CCCN(CCC)c1nc(C#N)nc(N(CCC)CCC)n1	RGS8-Gao 48 | RGS-Gao 96 | Avidin counter inactive | RGS8-Gao single inactive | RGS7-Gao confirm inactive | RGS16-Gao conf inactive | RGS4-Gao confirm inactive | RGS19-Gao single inactive
CCOc1ccc(C2NC(=O)NC(C)=C2C(=O)OC)cc1C (stereo not drawn)	none (no result: RGS7-Gao reg, RGS8-Gao, Avidin bead fluor, RGS4-Gao reg, RGS16-Gao HTS) | Avidin counter inactive | RGS8-Gao single inactive | RGS7-Gao confirm inactive | RGS16-Gao conf inactive | RGS4-Gao confirm inactive | RGS19-Gao single inactive
O=C(NCCc1ccccc1F)/C(=C/c1cccnc1)NC(=O)c1ccccc1	none
Cc1ccc(-n2c(SCC(=O)NCCN3C(=O)CSC3=O)nnc2-c2ccccc2)cc1	RGS16-Gao HTS 18 | RGS-Gao 90 | Avidin counter inactive | RGS8-Gao single inactive | RGS7-Gao confirm inactive | RGS16-Gao conf inactive | RGS4-Gao confirm inactive | RGS19-Gao single inactive
Oc1ccc(C=Nc2cccc3ncccc23)c(O)c1	none
O=c1[nH]cnc2c1oc1ccccc12	RGS8-Gao 143[activator] | RGS-Gao 117 | Avidin counter inactive | RGS8-Gao single inactive | RGS7-Gao confirm inactive | RGS16-Gao conf inactive | RGS4-Gao confirm inactive | RGS19-Gao single inactive
Cc1ccc(N2C(=O)C3CCC(C)(C2=O)C3(C)C)cc1 (stereo not drawn)	RGS7-Gao reg inconclusive (no result: GSH bead fluor)
Cc1ccc(C(C(=O)NC(C)(C)C)N(Cc2ccccc2)C(=O)c2snc(C(N)=O)c2N)o1 (stereo not drawn)	RGS7-Gao reg 161[activator], Avidin bead fluor 128 | RGS-Gao 110 | Avidin counter inactive | RGS8-Gao single inactive | RGS7-Gao confirm inactive | RGS16-Gao conf inactive | RGS4-Gao confirm inactive | RGS19-Gao single inactive
Cc1ccc(N(C(=O)Cn2nnc(-c3ccc(F)cc3)n2)C(C(=O)NC(C)(C)C)c2ccncc2)cc1 (stereo not drawn)	none
Cc1cccc(-n2c(SCC(=O)NCc3ccc4c(c3)OCO4)nc3ccccc3c2=O)c1	RGS8-Gao 148[activator] | RGS-Gao 135 | Avidin counter inactive | RGS8-Gao single inactive | RGS7-Gao confirm inactive | RGS16-Gao conf inactive | RGS4-Gao confirm inactive | RGS19-Gao single inactive
CC(C)(C)OC(=O)N1CCC2(CC1)C(C#N)=C(N)OC1=C2C(=O)CCC1	none
CCS(=O)(=O)c1cc([N+](=O)[O-])c(Sc2ccccc2NC(C)=O)s1	RGS7-Gao reg inconclusive, RGS8-Gao 21, RGS4-Gao reg 17, RGS16-Gao HTS 9.3 (no result: GSH bead fluor) | Avidin counter inactive | RGS8-Gao single 63 | RGS7-Gao confirm inactive | RGS16-Gao conf 58 | RGS4-Gao confirm inactive | RGS19-Gao single 10
COc1ccc(-c2cnn(-c3ccccc3)c2N)cc1OC	none
C=CCN=C(NC#N)SCC(=O)NC(C)(C)C	RGS7-Gao reg 45, RGS4-Gao reg -28 | Avidin counter inactive | RGS8-Gao single inactive | RGS7-Gao confirm inactive | RGS16-Gao conf inactive | RGS4-Gao confirm inactive | RGS19-Gao single inactive
c1ccc(SSc2ccccc2)cc1	RGS16-Gao HTS -4.9 | RGS-Gao 100
CC(C)(C)Nc1nc(Oc2ccc(=O)n(-c3ccccc3)n2)nc(N2CCOCC2)n1	none (no result: RGS7-Gao reg, RGS8-Gao, Avidin bead fluor, RGS4-Gao reg, RGS16-Gao HTS) | Avidin counter inactive | RGS8-Gao single inactive | RGS7-Gao confirm inactive | RGS16-Gao conf inactive | RGS4-Gao confirm inactive | RGS19-Gao single inactive
CN1CCN(c2nc3c(c(=O)n(C)c(=O)n3C)n2CC(=O)C23CC4CC(CC(C4)C2)C3)CC1	RGS4-Gao reg 157[activator] | Avidin counter inactive | RGS8-Gao single inactive | RGS7-Gao confirm inactive | RGS16-Gao conf inactive | RGS4-Gao confirm inactive | RGS19-Gao single inactive
Cc1cc(S(=O)(=O)Nc2cc(C)c(O)c(C)c2)c(C)s1	none (no result: RGS7-Gao reg, RGS8-Gao, Avidin bead fluor, RGS4-Gao reg, RGS16-Gao HTS) | Avidin counter inactive | RGS8-Gao single inactive | RGS7-Gao confirm inactive | RGS16-Gao conf inactive | RGS4-Gao confirm inactive | RGS19-Gao single inactive
O=C(c1ccc(=O)[nH]c1)N(Cc1cccs1)C1(C(=O)NC2CCCC2)CCCCC1	RGS8-Gao 141[activator], RGS16-Gao HTS 259[activator] | RGS-Gao 116 | Avidin counter inactive | RGS8-Gao single inactive | RGS7-Gao confirm inactive | RGS16-Gao conf inactive | RGS4-Gao confirm inactive | RGS19-Gao single inactive
Fc1ccccc1Cc1noc(CN2CCN(c3ccc(Cl)cn3)CC2)n1	none
CC(C(=O)NC(=O)NCc1ccccc1)N1C(=O)c2ccccc2C1=O (stereo not drawn)	none (no result: RGS7-Gao reg, RGS8-Gao, Avidin bead fluor, RGS16-Gao HTS) | Avidin counter inactive | RGS8-Gao single inactive | RGS7-Gao confirm inactive | RGS16-Gao conf inactive | RGS4-Gao confirm inactive | RGS19-Gao single inactive
CCNC(=S)Nc1cc(OCC)c(NC(=O)c2cccs2)cc1OCC	RGS7-Gao reg 36, RGS4-Gao reg 44 | Avidin counter inactive | RGS8-Gao single inactive | RGS7-Gao confirm inactive | RGS16-Gao conf inactive | RGS4-Gao confirm inactive | RGS19-Gao single inactive
